Assay outcomes as filed in PubChem BioAssay.
MgrA DNA FP = modulators of Staphylococcus aureus MgrA DNA binding; AID 602314; fluorescence polarization; inhibition, % (test concentration not listed); hit rate 0.13% among 84,000; in the data active means inhibition above about 30%, passing the limit was not always enough;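 further: 0% = protein plus DNA without compound and 100% = DNA alone without protein; higher means less MgrA bound to DNA so lower polarization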
An asterisk follows results filed as active. The entries come from a sample that favours hits as a whole.

CC[n+]1ccc(C)c2ccccc21 was read as MgrA DNA FP 0.
`CN(C)C(=O)c1cc2c(=O)n3ccccc3nc2n1C` gave MgrA DNA FP 1.
`O=C1/C(=C/c2ccco2)SC(=S)N1CCc1ccccc1` gave MgrA DNA FP 5.
Screening COc1cccc(OC)c1C(=O)NCC#N returned MgrA DNA FP 7.
COc1ccc(-c2ccc(/C=c3\sc4nc5ccccc5n4c3=O)o2)c([N+](=O)[O-])c1 was read as MgrA DNA FP 0.
For Cc1cc(C)c2nc(N3CCCN(C(=O)c4ccco4)CC3)c(C#N)cc2c1 the results were MgrA DNA FP 49*.
Screening C=C(C)C1Cc2cc3ccc(=O)oc3cc2O1 (configuration not stated) returned MgrA DNA FP -3.
CCc1cc2cc(C)cc(C)c2nc1SCC(=O)N1CCN(C(=O)c2ccco2)CC1 was read as MgrA DNA FP 2.
For CCc1ccc(-c2nn(-c3ccccc3)cc2/C=C2\SC(=S)NC2=O)cc1 the results were MgrA DNA FP 1.
For c1coc(-c2nc3ccccc3nc2-c2ccco2)c1 the results were MgrA DNA FP 22.
`COc1ccc(C)cc1S(=O)(=O)NCc1ccccc1` gave MgrA DNA FP 0.
Screening COC(=O)C1=C(c2ccccc2)S(=O)(=O)CCN1C(C)=O returned MgrA DNA FP -11.
`Cc1ccc2c(c1C)NC(C(=O)O)C1CC=CC21` (configuration not stated) gave MgrA DNA FP 64*.
Screening O=c1[nH]nc(C2c3ccccc3Oc3ccccc32)o1 returned MgrA DNA FP -3.
`CCCn1nc(NC(=O)c2cccc(Cl)c2)c2cc3cc(C)ccc3nc21` gave MgrA DNA FP 2.
O=C(O)c1ccc(C=Nc2ccc(C(=O)O)cc2)cc1 was read as MgrA DNA FP -3.
Screening Cc1nn(C)c(C)c1NC(=O)CC#N returned MgrA DNA FP -4.
For CCOC(=O)CSc1nc(=O)cc(N)n1Cc1ccc(F)cc1 the results were MgrA DNA FP 0.
Screening OC(CSc1ccc(F)cc1)CN1CCN(c2nc3ccc(Cl)cc3s2)CC1 (configuration not stated) returned MgrA DNA FP -2.
Screening O=C1c2ccccc2C(=O)c2c(NC3CCCCC3)ccc(Nc3ccc(Oc4ccccc4)cc3)c21 returned MgrA DNA FP -3.
Screening O=C(N/N=C/c1cc(Br)ccc1O)N/N=C/c1cc(Br)ccc1O returned MgrA DNA FP 0.
Screening O=C1CCCCCCCCCCC1CN1CCOCC1 (configuration not stated) returned MgrA DNA FP -6.
COC(=O)C1=C(C)N=c2s/c(=C\c3cc(Br)ccc3OC(C)=O)c(=O)n2C1c1cccs1 (configuration not stated) was read as MgrA DNA FP 0.
c1ccc(CCCN2CCNCC2)cc1 was read as MgrA DNA FP 0.
`COc1c(C)cc(Br)cc1C(=O)NC(=S)Nc1cccc(-c2nc3ncccc3o2)c1C` gave MgrA DNA FP 2.
Screening O=C(Nc1ccccc1Cl)c1ccc2c(c1)C(=O)N(Cc1ccco1)C2=O returned MgrA DNA FP 9.
COC(=O)c1sccc1O was read as MgrA DNA FP 0.
For Nc1nc2c(s1)CCCC2 the results were MgrA DNA FP 8.
For O=C(Nc1ccccn1)c1ccccc1O the results were MgrA DNA FP 1.
For CCC(C(=O)NC(C)c1ccc2c(c1)OCO2)c1ccccc1 (configuration not stated) the results were MgrA DNA FP -3.
For CSc1nsc(SC)c1C(=O)N1CCSCC1 the results were MgrA DNA FP -1.
Screening O=S(=O)(c1cccc(C(F)(F)F)c1)N1CCCC1c1cccnc1 (configuration not stated) returned MgrA DNA FP 2.
For CN(C)/C=C/C=C/c1cc(=O)cc(/C=C/C=C/N(C)C)o1 the results were MgrA DNA FP 100*.
For COc1cccc(NC(=S)Nc2ccc(N(C)C)cc2)c1 the results were MgrA DNA FP -2.
`Cc1nc2ccccn2c1-c1ccnn1C(=O)c1ccno1` gave MgrA DNA FP 41*.
For CCc1ccc(C2CC(=O)NC3=C2C(=O)CC(C)(C)C3)cc1 (configuration not stated) the results were MgrA DNA FP 2.
Screening COc1cc(C)c(C(C)C)cc1S(=O)(=O)N1CCN(c2cccc(Cl)c2)CC1 returned MgrA DNA FP -2.
Screening CCOc1ccc2nc3c(=O)[nH]c(=O)[nH]c3nc2c1 returned MgrA DNA FP 43.
`Cc1ccc(C#N)c(SCC(=O)c2ccc(Br)cc2)n1` gave MgrA DNA FP 2.
Screening O=C1C=C(NC2CCCC2)CC(c2ccccc2)C1 (configuration not stated) returned MgrA DNA FP 0.
C=C(C)C1Cc2cc(/C=C/C(=O)O)c(O)cc2O1 (configuration not stated) was read as MgrA DNA FP 54*.
COc1ccc(Br)cc1S(=O)(=O)N1CCCCCC1 was read as MgrA DNA FP 1.
Screening O=C1NC(=S)N(c2ccccc2)C(=O)/C1=C\c1ccoc1 returned MgrA DNA FP 76*.
`Nc1cc2c(cc1Cl)OCO2` gave MgrA DNA FP 12.
`O=C1C=C(C(F)(F)F)c2ccc(NC3CCCCC3)c3cccc1c23` gave MgrA DNA FP 56*.
Fc1ccc(/C=C/c2onc3ccccc23)cc1 was read as MgrA DNA FP 0.
For CCOc1cccc(=[O+]CC)c2c(C)oc(C)c12 the results were MgrA DNA FP 63*.
Screening COc1cccc(=O)c2c(C)oc(C)c12 returned MgrA DNA FP 43*.
`S=C(NCc1ccco1)Nc1ccc2nc(-c3ccccn3)c(-c3ccccn3)nc2c1` gave MgrA DNA FP -3.
Screening Cc1ccc(S(=O)(=O)N=S(C)(C)=O)cc1 returned MgrA DNA FP -2.
O=C(O)C1Nc2ccccc2C2C=CCC12 (configuration not stated) was read as MgrA DNA FP 45.
For CCOc1ccc(NCc2n[nH]c(=S)n2-c2ccc(C)cc2)cc1 the results were MgrA DNA FP 0.
CCc1ccc2[nH]c(C(=O)Nc3ccc(C(F)(F)F)c(C#N)c3)cc2c1 was read as MgrA DNA FP 0.
Screening CCOc1cc(/C=C2/C(=O)ON=C2C)cc(Cl)c1OCc1ccc(F)cc1 returned MgrA DNA FP 54*.
Screening COC(=O)c1ccccc1NC(=O)C1=CCCCC1C(=O)O (configuration not stated) returned MgrA DNA FP -1.
Screening Cc1ccc(-c2nn(-c3ccccc3)cc2/C=C2\SC(=S)N(CCCC(=O)O)C2=O)cc1 returned MgrA DNA FP 99*.
O=C(NC(=O)N1CCOCC1)c1nnc(-c2ccccc2)o1 was read as MgrA DNA FP -3.
